Measurements reported in the supplement of paper PMC6555819.

System: PXR:RXRa (NR concentration 270 nM, RXRa partner concentration 90 nM)
Assay: PBM binding z-score (relative to random genomic background probes); higher = stronger binding; sequences stand for … in GC…GCGATTGACAGCGTAGAATGAAGG
Outline: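 On custom Agilent 4×180K arrays, double-stranded probes with 34-nt variable regions carried direct-repeat seeds, single-nucleotide variants, half-site ablations or random human genomic background. Ligand-free nuclear receptor dimers were applied for 1 h, and binding was read with antibodies against each partner (one per run). Binding z-scores come from regression-normalized fluorescence, with the random background probes as reference.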

Sequence | PBM binding z-score
CGTCCAAGGTCGTAGGAGGTCAGTGAAGACAGAT | 5.77
TCTGCTAGGTCAACGATGATCAGCTAATCTGCTA | 0.896
TCAAATAGGTAAAGGTGAAAGTCGAACGATATGA | 1.17
TCTATTAGTTGATTAGGGCAACTGAAACAGCGGA | 0.233
AGAATGAGGTAATACGTAGATCAGGGAAGAAAGT | 0.144
ACTATTAGTTGACTTAGGACAACCGATACGACGC | 0.411
AGTCAAAGTTCAGGACGAAGTAACGTAAAGCACG | 2.02
TCTTGTAGATCAAGGGTTAAGAAAGCCGAAGCCT | 0.471
CGAACTAGGTCGGAACAGGACAGTGAAGGATGAT | -0.28
AGAACGAGGGCAATAAGTTGATAGCACGGGTGGC | 1.09
AGAACGATGGCACGCTGAGTTGATAGCAGAGTAG | -0.552
GATACAGGGTCAGCTAGAGGACAGAGTATGGAAA | 3.17
TCATATAGGTAAATGCTAGGTGAAAGTGCGATCT | 0.653
GCTAGTTGGTCAGTAAAAGGTCAGACACCGGTCG | 3.35
AGAATGAGGTTACCAAACATCAGGGAAACGCTTG | 0.954
ACTCGGAAGACAAAGGTCAGAGCTACGCCAGTGA | 3.25
ACAGACAGGTTAGTGAAGGTAACTCAGCTGGACG | -0.0921
TCTATTAGTTGACTAGGGCAACCGAAACAGCGGA | 0.491
ACTAGCAGGCCAAGTTTGGGTCACTTAAACAAAG | 0.603
CCTACTGGGCCACGAAAGCTCATTGATTCAGTGA | -0.923
ACTAGCAGGCCAGGTTTGGGTCACTCAAACAAAG | 0.351
TAGCCTACGTCAGATCGGGCCAGTATACGCTATA | -0.718
